This note sets out measurements from PubChem BioAssay (NCI).

Structures are written as SMILES. Compounds without any hit were thinned out: in the full panel of roughly 83,000, 20% have a hit.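 Activity criterion: percent growth below 10, measured after cells in 96-well plates were exposed to a single compound concentration for 48 hours.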 The source made the active and inactive calls.

In this assay the test system is HL-60(TB) leukemia. Put plainly: NCI-60 one-dose screen, 48 h (100 = growth as untreated, 0 = no growth, -100 = all killed). The note with it: 10 µM unless noted.
As for `CCOC(=O)C1=C(C)N2C(=NC3=C(CCC/C3=C\c3ccc(Cl)cc3)C2c2ccc(Cl)cc2)S1` (stereo not given), the growth was -10.8% (active). As to `CC1(C)CC2=C3C=C[C@@H]4[C@@]5(C)CCC(=O)C(C)(C)[C@@H]5CC[C@@]4(C)[C@]3(C)CC[C@@]2(C(=O)O)C[C@H]1O`, the growth is 23% (inactive). As for `COc1cc(NCCCN(CC(C)C)CC(C)C)c2ncccc2c1`, the growth is 89.8% (inactive). For `Cc1cc2nc3c4cc(Cl)ccc4n(CCN(C)C)c3nc2cc1C`, the growth is 20% (inactive). As to `Fc1ccc2c(-c3cncn3CCc3ccccc3)c[nH]c2c1`, the growth is 85.8% (inactive).

Consider `COc1ccc(-c2ccc(=O)oc2-c2cc(OC)c(OC)c(OC)c2)cc1O`, for which the growth was -55.6% (active). The result for `COc1cc(-c2nc3sccn3c2-c2ccnc(NCCCNS(=O)(=O)c3ccc(F)cc3)n2)ccc1F` reads 64.9% (inactive); that for `O=C1OC(N(Cc2ccc(Cl)cc2)c2ccccc2)c2ccccc21` (stereo not given), 93.8% (inactive).

Take `COc1ccc(/C=C/C(=O)NCC(C)O)cc1` (stereo not given): the growth was 109% (inactive). To `CCOC(=O)C1CSC(C)(C(=O)OCC)N1` (stereo not given) belongs 83.8% (inactive); to `COc1c(NC[C@H]2OC(O)[C@H](O)[C@@H](O)[C@@H]2O)c(=O)c1=O` (stereo not given in full), 114% (inactive); to `COc1cc(/C=C/c2cc(/C=C/c3ccc(O)c(OC)c3)n(C(=O)Nc3ccc(C)cc3)n2)ccc1O`, -28.2% (active). To `CCOC(=O)c1c(Cl)c2c(n1Cc1ccc(OC)cc1)-c1oncc1CCC2` belongs 78.9% (inactive); to `Cc1c(C)c2c(c(C)c1OCC(=O)O)CC[C@@](C)(CCC[C@@H](C)CCC[C@@H](C)CCCC(C)C)O2`, 1.94% [50 µM] (active). Take `CC1(C)N=C(N)N=C(N)N1c1ccc(Cl)cc1`: the growth was 51.6% (inactive). To `COc1ccccc1/C=C1\COc2ccc(-c3ccccc3)cc2C1=O` belongs -47.8% (active). Regarding `C/C(=C\c1csc(C)n1)[C@@H]1C[C@@H]2O[C@]2(C)CCC[C@H](C)[C@H](O)[C@@H](C)C(=O)C(C)(C)[C@@H](O)CC(=O)N1`, the growth was 0.771% (active).

Turning to `Cc1ccccc1NC(=O)NC(CC(N)=O)c1ccc2c(c1)nc(-c1cccc(Oc3ccc(C(C)(C)C)cc3)c1)n2CCCN1CCCCC1C` (stereo not given), the growth is -3.28% (active). The result for `COc1ccc(/C=C2\CCCC3=C2NC(N)=NC3c2ccc(OC)c(OC)c2)cc1OC` (stereo not given) reads 42.4% (inactive). To `O=[N+]([O-])/C(=C\c1ccco1)c1ccccc1Cl` belongs 81.6% (inactive); to `Cc1cc(NC(=O)c2cnc(N3CCN(CCOCCOCCOCCOCCC(=O)N[C@H](C(=O)N4C[C@H](O)C[C@H]4C(=O)N[C@@H](C)c4ccc(-c5scnc5C)cc4)C(C)(C)C)CC3)cn2)c2ncccc2c1`, -21.1% (active).

As to `CN(CCOc1ccc(C#N)cc1)CCOc1ccc(C#N)cc1`, the growth was 42.4% (inactive). The result for `COc1ccc(CN2CCCC(C(=O)c3ccc(C(F)(F)F)cc3)C2)c(O)c1` (stereo not given) reads 17% (inactive); that for `CCN(CC)CC(O)c1cc(-c2ccc(Cl)cc2)nc2c(C)c(Cl)ccc12` (stereo not given), -71.5% (active).

With `CN(C)c1ccc(-c2cc(-c3ccc(Nc4nc(Nc5ccc(Cl)cc5)nc(Nc5ccc(Cl)cc5)n4)cc3)nc(N)c2C#N)cc1`, the growth is 68% (inactive). The result for `COc1cc(NCC(O)CN(CC(C)C)CC(C)C)c2ncccc2c1` (stereo not given) reads 62.7% (inactive); that for `C=C(Cl)[C@@](Cl)(CBr)CC[C@@H](Br)C(C)(C)Cl`, -68.1% (active).

Take `O=C(Nc1ccccc1)OCC1OCOC(COC(=O)Nc2ccccc2)C1OC(=O)Nc1ccccc1` (stereo not given): the growth was 122% (inactive). For `CCCCCCCCCCCC[n+]1ccccc1` (tested in a mixture with another compound), the growth is -77.6% (active). Turning to `CCC(C)[C@@H]1NC(=O)[C@@H]2CCCN2C(=O)[C@H](Cc2ccccc2)NC(=O)[C@@H]2CCCN2C(=O)[C@H](Cc2ccccc2)NC(=O)[C@@H]2CCCN2C(=O)[C@H](Cc2ccccc2)NC1=O` (stereo not given in full), the growth was 95.6% (inactive). To `Cc1cc(C)cc(Nc2ccc([N+](=O)[O-])c(NCCN3CCOCC3)n2)c1` belongs -13.9% (active). The result for `O=C(/C=C/c1cc([N+](=O)[O-])ccc1Cl)c1ccccc1` reads 61.7% (inactive); that for `COC(=O)c1c2c(c(C)[n+]([O-])c1C)C(=O)C=C(NCc1ccc(F)c(F)c1)C2=O`, -24% (active); that for `O=S(=O)(Nc1ccccc1Cl)c1ccc(-c2cnc(C3CC3)o2)cc1`, 7.9% (active). Regarding `CC(=O)N[C@@H](CNC(=O)c1cc(NC(=O)c2cc(NC(=O)c3cc(NC(=O)c4nccn4C)cn3C)cn2C)cn1C)CC(=O)Nc1cn(C)c(C(=O)Nc2cc(C(=O)Nc3cc(C(=O)Nc4cc(C(=O)NCCCN(C)CCCNC(=O)c5cccc(C(=O)O)c5)n(C)c4)n(C)c3)n(C)c2)n1`, the growth is 109% (inactive).
